Measured values published in PubChem BioAssay (EPA / NIEHS).
Inconclusive results are not listed. Active and inactive are the calls of the source. The calls were made as follows: active = hit-call score of the fitted dose curve at least 0.9, where 1 is the maximum; inconclusive = response in the unintended direction; inactive = score below 0.9.

The molecules below were run against Nucleoli Translocation, AR (gene 367) (UniProt P10275) (assay: UPITT_HCI_U2OS_AR_TIF2_Nucleoli_Agonist: University of Pittsburgh U2OS Androgen Receptor-Transcriptional Intermediary Factor 2 (AR-TIF2) Agonism High Content Imaging Assay for Nucleoli Translocation (AID 2283998)).
Chain of Nucleoli Translocation, AR (gene 367) (P10275 whole entry, looked up, the tested form may be a part): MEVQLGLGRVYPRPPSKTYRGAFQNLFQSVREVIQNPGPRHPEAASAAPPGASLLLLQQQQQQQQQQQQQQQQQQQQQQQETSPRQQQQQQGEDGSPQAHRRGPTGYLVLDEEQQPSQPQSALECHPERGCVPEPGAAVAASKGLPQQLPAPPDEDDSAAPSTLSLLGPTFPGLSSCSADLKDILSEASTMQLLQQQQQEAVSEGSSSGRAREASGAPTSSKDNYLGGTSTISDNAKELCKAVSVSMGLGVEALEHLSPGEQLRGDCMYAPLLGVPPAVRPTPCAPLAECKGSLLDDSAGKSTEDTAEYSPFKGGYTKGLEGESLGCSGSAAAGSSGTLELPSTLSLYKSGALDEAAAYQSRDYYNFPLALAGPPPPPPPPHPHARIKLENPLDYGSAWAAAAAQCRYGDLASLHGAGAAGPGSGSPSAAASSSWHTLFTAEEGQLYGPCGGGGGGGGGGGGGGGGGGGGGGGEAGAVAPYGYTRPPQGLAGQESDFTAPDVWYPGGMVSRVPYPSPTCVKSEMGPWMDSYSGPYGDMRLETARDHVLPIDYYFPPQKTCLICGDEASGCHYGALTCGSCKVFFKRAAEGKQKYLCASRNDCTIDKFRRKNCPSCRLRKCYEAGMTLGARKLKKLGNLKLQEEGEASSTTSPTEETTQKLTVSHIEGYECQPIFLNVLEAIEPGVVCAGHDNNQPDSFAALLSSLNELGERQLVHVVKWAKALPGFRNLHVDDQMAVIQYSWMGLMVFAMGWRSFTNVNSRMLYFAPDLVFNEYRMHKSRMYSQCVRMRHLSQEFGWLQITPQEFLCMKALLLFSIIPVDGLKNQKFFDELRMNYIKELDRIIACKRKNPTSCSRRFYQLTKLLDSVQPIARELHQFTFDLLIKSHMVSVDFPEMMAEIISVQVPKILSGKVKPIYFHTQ
From the text: UPITT_AR_TIF2_PPIB is a cell-based, high-content imaging assay that uses U2OS, a human osteosarcoma cell line, expressing a human androgen receptor fused to red fluorescent protein and the coactivator TIF2 fused to green fluorescent protein. UPITT_HCI_U2OS_AR_TIF2_Nucleoli_Agonist is one of four assay components measured from the UPITT_AR_TIF2_PPIB assay. It is designed to make measurements of red fluorescence localized in the nucleolar region of the cell nucleus as detected with high-content fluorescent imaging.Data from the assay component UPITT_HCI_U2OS_AR_TIF2_Nucleoli_Agonist was analyzed into 1 assay endpoint. This assay endpoint, UPITT_HCI_U2OS_AR_TIF2_Nucleoli_Agonist, was analyzed in the positive analysis fitting direction relative to DMSO as the baseline of activity. Using a type of binding reporter, measures of receptor for gain-of-signal activity can be used to understand the binding at the pathway-level as it relates to the gene AR.
Daughter plates containing 2 uL of 10 mM compounds in DMSO were prepared and replicated from the 384-well Library of Pharmacologically Active Compounds (LOPAC) master plates using the Bravo outfitted with a 384-well transfer head. Aluminum adhesive plate seals were applied with an Abgene Seal-IT 100 (Rochester, NY) plate sealer, and the plates were stored at -20 C in a Matrical MatriMinistore (Spokane, WA) automated compound storage and retrieval system. For screening, LOPAC daughter plates were withdrawn from -20C storage, thawed to ambient temperature, centrifuged 1-2 min at 50 g, and the plate seals were removed before the transfer of 98 uL of serum-free tissue culture medium (SFM) into wells using the BioTek Microflo liquid handler (BioTek, Winooski, VT) to generate a 200 uM intermediate stock concentration of library compounds (2.0% DMSO). The diluted compounds were mixed by repeated aspiration and dispensation using a 384-well P30 dispensing head on the Evolution P3 (EP3) liquid handling platform (PerkinElmer, Waltham, MA) and then 5 uL of diluted compounds was transferred to the wells of assay plates. In the LOPAC screen, compounds were individually tested at a final concentration of 20 uM (0.2% DMSO). After the diluted compounds had been transferred from the daughter plates to the primary HCS assay plates, aluminum adhesive plate seals were applied and the diluted daughter plates were stored frozen at -20C. To confirm active compounds identified in the primary screen, we withdrew the LOPAC daughter plates containing the 200 uM intermediate concentration of library compounds (2.0% DMSO) from -20C storage, thawed them to ambient temperature, centrifuged them for 1-2 min at 50 g, and removed the plate seals. A work list was generated to direct the Multiprobe Janus liquid handling platform (PerkinElmer) to cherry pick 75 uL from the wells of the diluted daughter plates that were flagged active in the primary screen and to reformat these into a 384-well plate hit confirmation daughter plate. Five microliters of primary HCS active compounds was then transferred into triplicate wells of assay plates using a 384-well P30 dispensing head on the Evolution P3 (EP3) liquid handling platform (PerkinElmer). […] Daughter plates containing 2 uL of the serially diluted compounds in DMSO were prepared and replicated from the 384-well serial dilution master plates using the Bravo outfitted with a 384-well transfer head. Aluminum adhesive plate seals were applied and plates were stored at -20C. For testing in the bioassays, daughter plates were withdrawn from -20C storage, thawed to ambient temperature, centrifuged for 1-2 min at 50 g, and the plate seals were removed before the transfer of 38 uL of SFM into wells using the BioTek Microflo liquid handler (BioTek) to generate an intermediate stock concentration of library compounds ranging from 1.95 to 500 uM (5.0% DMSO). […]

Row | SMILES | outcome | AC50
1 | CCCCCCCCCCCCCC[P+](CCCC)(CCCC)CCCC | inactive | –
2 | CCCCCCCCCCCCC[N+](C)(C)Cc1ccccc1 | inactive | –
3 | CCCCCCCCCc1ccc(OCCO)cc1 | inactive | –
4 | CCCCCCCC/C=C\CCCCCCCC(=O)OCC(O)CO (configuration not stated) | inactive | –
5 | CCN=c1cc2oc3cc(NCC)c(C)cc3c(-c3ccccc3C(=O)OCC)c-2cc1C | – | 12.9 µM (active)
6 | F[Si-2](F)(F)(F)(F)F | inactive | –
7 | O=C1C=CC(=O)N1c1ccccc1 | inactive | –
8 | CC1CCCCC1 | inactive | –
9 | Cc1cccc(C)n1 | inactive | –
10 | COCCOCCC[Si](C)(O[Si](C)(C)C)O[Si](C)(C)C | – | 88.8 µM (active)
11 | C[C@]12CC[C@H]3C(=CCc4cc(O)ccc43)[C@@H]1CCC2=O | inactive | –
12 | CCc1ccc(C)nc1 | inactive | –
